Source: PubChem BioAssay (National Center for Advancing Translational Sciences (NCATS))
Most compounds without a hit are left out; they make up all but 21% or so of the library.
SARS PLP yeast – SARS-CoV PLP inhibition in yeast; 330,000 tested, 0.19% active; S. cerevisiae expressing SARS-CoV PLpro, growth rescue; Potency, µM (top dose mostly 32.9 µM), for inactives: at the highest dose activity, positive = growth rescue, hits mostly activators; also: potency is read from the fitted curve at half-maximal effect; 0% is about no effect; nearly all actives have a fitted effect of over 55% in size
Pf growth 96h – P. falciparum growth inhibition at 96 hours; Potency, µM (top dose mostly 28.7 µM), for inactives: at the top dose activity change, negative = inhibition, actives largely listed as inhibitors; P. falciparum luciferase reporter growth, 96 h; 320,000 tested, 6.9% active; active = well fitted inhibition curve with a large enough effect; inconclusive = small, poorly fitted or top-dose-only effect, or another doubt; inactive = no such curve, though single readings can be large or run the other way; also: potency is read from the fitted curve at half-maximal effect; % is scaled to controls: 0 for no effect and ±100 for the full control effect
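P. falciparum expressing integrated firefly luciferase, in erythrocytes at 2% hematocrit, 0.05% parasitemia, incubated with compounds 96 h at 37 C, 5% CO2. Growth inhibition read as loss of luminescence; two-generation exposure targets delayed-death apicoplast inhibitors.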
Pf growth 48h – P. falciparum growth inhibition at 48 hours (one generation); 310,000 tested, 5.9% active; AID 504832; Potency, µM (series often up to 28.7 µM), without a hit: at the highest dose activity change, negative = inhibition, actives largely listed as inhibitors; P. falciparum luciferase growth in erythrocytes, 48 h; active = well fitted inhibition curve with a large enough effect; inconclusive = small, poorly fitted or top-dose-only effect, or another doubt; inactive = no such curve, though single readings can be large or run the other way; also: potency is read from the fitted curve at half-maximal effect; % is scaled to controls: 0 for no effect and ±100 for the full control effect
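Compounds are pin-transferred into medium, infected erythrocytes (2% hematocrit, 0.1% parasitemia final) are added, and plates sit one parasite generation at 37 C in 5% CO2. Detection reagent is then added and luminescence measured.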
CHX counter – counter-screen for Shiga toxin inhibitors: cycloheximide protein synthesis inhibition | cell reporter, cycloheximide protein synthesis inhibition counterscreen | max response, % | 300,000 tested, 12% active | AID 2314; in the data active = max response mostly above about 13%, no sharp cut-off; inactive = mostly below about 14%; also: read at 38.3 µM for the half of the compounds with a filed dose; 0% is about no effect
NS1 inh – inhibitors of influenza NS1 protein function. 270,000 tested, 0.4% active. AID 2326. Potency, µM (top dose mostly 46.1 µM), inactives show at the highest dose activity, positive = more growth; also: potency is read from the fitted curve at half-maximal effect; actives are rising curves; nearly all actives have a fitted effect of over 50% in size
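Growth recovery, yeast-based: influenza A NS1 expressed in S. cerevisiae causes slow growth, and suppressors are detected by OD600. The parent strain without NS1 is used as positive control.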
Shiga inhibitor – inhibitors of Shiga toxin in Vero cells. Vero cells, Shiga toxin protein synthesis inhibition reporter. AID 2315. 290,000 tested, 9.2% active. inhibition, % at 38.7 µM; in the data active = inhibition mostly above about 28%, no sharp cut-off; inactive = mostly below about 43%; also: 0% is about no effect
Flu NS1 inh – influenza NS1 function inhibition validation; 1,400 tested, under 10 active; influenza NS1 function cell assay, 15-point titration; shares compounds with NS1 inh; activity change, negative = inhibition, % at 32.9 µM; also: 0% is about no effect
* = called active by the depositor; u = inconclusive; x = no result shown. Unless noted, calls follow the shape of the full dose curve.

SMILES	SARS PLP yeast	Pf growth 96h	Pf growth 48h	CHX counter	NS1 inh	Shiga inhibitor	Flu NS1 inh
COc1ccc([C@@H]2[C@H]3C(=O)N(c4cccc(C(F)(F)F)c4)C(=O)[C@H]3ON2C)cc1	-6%	25%	18%	2	9%	-7	x
CCCCOc1cccc(C(=O)Nc2ccc(S(=O)(=O)Nc3nnc(CC)s3)cc2)c1	-5%	u	-1%	-2	8.9µM*	-6	11
CCCCCCn1c(-c2ccco2)nc2oc3cc(OC)ccc3c(=O)c2c1=O	-13%	u	5.2µM*	1	13µM*	6	-37
CCOC(=O)c1c(C)[nH]c(C(=O)C(C)OC(=O)c2cccc(OCc3c(C)noc3C)c2)c1C (stereo not drawn)	-2%	1%	-24%	17*	13µM*	29	-8
COC(=O)CSc1nc(C2CC2)cc(C(F)(F)F)c1C#N	6%	x	1%	-2	-14%	-15	x
O=C(CCCOc1ccc(Cl)cc1)N1CCOCC1	-4%	260%	24%	11	11µM*	30*	-21
O=C(CC1C(=O)NCCN1CC1CCCCC1)NCCCN1CCOCC1 (stereo not drawn)	15%	u	u	0	-13%	-6	x
CN(c1ccc(C(=O)N2CCCCC2)cc1)S(C)(=O)=O	8%	44%	7%	-3	14µM*	-16	5
CN(C)S(=O)(=O)c1cc(NC(=O)CSc2ncc(C(F)(F)F)cc2Cl)ccc1Cl	11%	u	-28%	8	13µM*	14	-11
COc1ccc(Nc2nc(NCc3ccco3)nc(N/N=C/c3ccc(O)cc3)n2)cc1	-26%	16%	u	16*	11µM*	70*	u
O=C(N/N=C/c1cc2ccccc2[nH]1)c1ccccc1Cl	-2%	45%	3%	16*	u	39	-11
COc1ccc(-c2cn[nH]c2-c2ccc(OCc3ccccc3)cc2O)cc1	-9%	u	u	-4	-19%	-2	x
COC(=O)c1ccc(Sc2ccccc2NS(=O)(=O)c2ccc(C)cc2)nc1	6%	-14%	0%	3	u	-19	u
COc1ccccc1NC(C)C(=O)N/N=C/c1ccccc1OCc1cccc(Br)c1 (stereo not drawn)	-7%	54%	-5%	5	16µM*	30	-13
CC(C)CCNC(=O)c1cc([N+](=O)[O-])ccc1N1CCOCC1	26%	-11%	27%	1	8%	11	x
CC1=NN(C(N)=S)C(=O)C1N=Nc1ccc([N+](=O)[O-])cc1 (stereo not drawn)	1%	465%	x	53*	-5%	39*	x
Cn1c(O)c(C=NCc2ccco2)c(=O)n(C)c1=O	7%	1%	x	-2	8.9µM*	-12	-13
CC(Oc1ccc(Cl)cc1)C(=O)N(C)CC(=O)Nc1ccc(N2CCOCC2)cc1 (stereo not drawn)	-16%	-19%	-14%	1	5%	-1	x
Cc1ccc(S(=O)(=O)N(C)c2cc(S(=O)(=O)N3CCC(C)CC3)c(C)cc2C)cc1	-6%	12µM*	10µM*	-1	11µM*	7	10
O=c1[nH]c(SCc2ccccc2[N+](=O)[O-])nc2nc[nH]c12	3%	u	u	-2	6%	1	x
CCOC(=O)c1cn(Cc2ccccc2)nn1	-2%	u	25%	5	1.4µM*	-9	-7
O=C(O)CSc1cnc2ccccc2n1	8%	-5%	x	13	16µM*	-2	7
COc1ccc2oc(C(=O)Nc3cccc(S(=O)(=O)N4CCOCC4)c3)c(C)c2c1	-3%	0%	u	x	x	x	x
Cc1ccc(C(=O)OC/C(O)=C(\C#N)c2nc3ccccc3[nH]2)cc1S(=O)(=O)N1CCOCC1	-16%	u	8%	9	10µM*	8	18
COc1cccc(NS(=O)(=O)c2ccc3[nH]cc(C(=O)NCCC(C)C)c(=O)c3c2)c1	-8%	61%	9.3µM*	1	4.5µM*	-10	-6
SMILES	SARS PLP yeast	Pf growth 96h	Pf growth 48h	CHX counter	NS1 inh	Shiga inhibitor	Flu NS1 inh
Cc1ccc(OCCCN2C(=O)C(=O)c3cc(C)ccc32)cc1	-1%	25%	-13%	-1	-4%	-7	x
Cc1cc(C)cc(OCC(=O)NC2=NCCS2)c1	-4%	x	10%	7	-14%	-3	x
COc1ccc(N2C(=O)C3C(C2=O)C3(c2ccccc2)c2ccccc2)cc1 (stereo not drawn)	-1%	-9%	u	-3	-5%	-12	x
CCN1C(=O)CC(c2ccccc2)CC1=O	-5%	66%	0%	x	x	x	x
CCOc1ccc(NS(=O)(=O)c2cc(NC(=O)c3cccc(C)c3)ccc2Cl)cc1	7%	u	u	0	u	4	x
COc1ccc(/C(C)=N\NC(=O)CSc2nnc(C)s2)cc1	-11%	u	23%	-9	0%	-12	x
COc1cccc(NC(=O)CN(C)CC(=O)Nc2cccc(C(F)(F)F)c2)c1	1%	-14%	-24%	2	4%	-7	x
Cc1ccc2c(CN3CCCCC3C)cc(=O)oc2c1 (stereo not drawn)	-1%	-7%	12%	5	2%	6	x
Cc1ccc(SCCC(=O)NNC(=O)c2ccccc2F)cc1	-1%	x	x	x	x	x	x
Cc1cc(C)n(-c2ccc(NC(=O)C3CCN(Cc4ccccn4)CC3)cc2)n1	4%	u	u	-1	13%	2	x
CC1CC(C)CN(CCCNC(=O)c2ccc3c(c2)ncn3C2CCCC2)C1 (stereo not drawn)	17%	10µM*	u	6	u	15	-38
Cc1nnc(NC(=O)CSc2ncc(-c3ccccc3)[nH]2)s1	4%	42%	-2%	13	4.5µM*	31*	7
O=S(=O)(Nc1ccc(N2CCCCC2)cc1)c1ccccc1	-23%	-4%	26%	18*	u	26	u
CC(OC(=O)CCN=C1NS(=O)(=O)c2ccccc21)C(=O)NCc1ccccc1 (stereo not drawn)	0%	41%	-5%	x	x	x	x
COc1cccc(CNC(=O)C(=O)N2CCC3(CC2)OCCN3S(=O)(=O)c2ccc(C)cc2)c1	5%	u	-24%	x	x	x	x
COC(=O)c1ccccc1NC(=O)C1CCCO1 (stereo not drawn)	6%	-13%	4%	-2	-17%	-3	x
O=C(O)Cc1sc(Nc2cccc3ccccc23)nc1-c1ccc(F)cc1	-1%	12%	-5%	7	2%	6	x
